Data: ChEMBL document CHEMBL4513216, “Probing the Open Global Health Chemical Diversity Library for Multistage-Active Starting Points for Next-Generation Antimalarials” (ACS Infect Dis, 2020)
About 2,700 (4%) of roughly 68,000 compounds showed an effect of 50% or more. Only a selection was taken, and strong results are over-represented in it overall.

Tested on: Plasmodium berghei
Assay: Screen against P. berghei liver stage (PbLuc), transformed with Luciferase, at 2uM
Type: functional, HepG2
Conditions: tested at 2 uM

First: CCOc1cccc(NC(=O)Cc2cccc(O)c2)n1
Second: CSc1ccc(NC(=O)Cc2cccc(O)c2)nc1
The INHIBITION of the first is lower: 0.51% for the first, 55.36% for the second.

First: Cn1ccc(NC(=O)Cc2cccc(F)c2)n1
Second: COC(=O)c1ccc(CNCc2cn(C)nc2C)cc1
The INHIBITION of the first is higher: 19.89% for the first, 14.26% for the second.

Going from COCCC(=O)N1C[C@@H](c2ccccc2F)[C@@]2(CCCC(=O)N2)C1 to Cc1cccc(C(=O)N2CCCC[C@]3(C)NC(=O)CCC[C@H]23)n1, the INHIBITION rises from -6.19% to 49.48%.

Compared with O=C(NCc1cnc2n1CCN(CC1CCOCC1)C2)c1ccno1, Cc1cccc2c1ccn2CC(=O)NC[C@@H]1CCCN2CCCC[C@H]12 is higher in INHIBITION: -14.52% for the first, -7.52% for the second.

Compared with Cc1ccc(S(=O)(=O)N2CCCCC(N3CCN(C)CC3)C2)cc1F (centres undefined), Cc1cc(S(=O)(=O)N2CCCN3CCCC3C2)ccc1F (centres undefined) is lower in INHIBITION: 50.3% for the first, 6.07% for the second.

First: Cc1ccc(S(=O)(=O)N2CCC(N3CCCCC3)CC2)cc1C
Second: COc1cc(C2(C(=O)N3CCN(CC(C)O)CC3)CC2)ccc1C (centres undefined)
The INHIBITION of the first is higher: -25.62% for the first, -71.2% for the second.

Compared with Nc1nccnc1CC1CCCN(Cc2ccnc3ccccc23)C1 (centres undefined), Cc1noc(C(C)N2CCN(c3ncnc4ccccc34)CC2)n1 (centres undefined) is lower in INHIBITION: 13.02% for the first, 4.34% for the second.

Compared with CC(C)c1nc(CN2CCCC2Cn2cccn2)no1 (centres undefined), CC(C)c1nc(CN2CCOC(Cn3cncn3)C2)cs1 (centres undefined) is higher in INHIBITION: -97.56% for the first, 11.2% for the second.

Going from COCCN(C)Cc1cc(Cl)ccc1OCC(O)CN1CCCCCC1 (centres undefined) to CCC(O)CN1CCN(C(=O)C2(c3ccc(C)c(OC)c3)CC2)CC1 (centres undefined), the INHIBITION rises from -55.56% to -10.44%.

Compared with CCOc1ccccc1CNC(=O)NCC(c1cnn(C)c1)N(C)C (centres undefined), CCOCc1ccccc1NC(=O)NCC(c1cnn(C)c1)N(C)C (centres undefined) is lower in INHIBITION: 71.95% for the first, 18.54% for the second.

Compared with CCOc1cc(F)ccc1NC(=O)NCC(c1cnn(C)c1)N(C)C (centres undefined), CCOc1ccccc1CCNC(=O)NCC(O)c1ccsc1 (centres undefined) is higher in INHIBITION: -24.88% for the first, 53.63% for the second.

First: COc1ccc(CN2CCn3cc(CN4CCCCC4)nc3C2)cc1
Second: COc1ccc(CNCc2cn(C)nc2C)cc1
The INHIBITION of the first is lower: -5.87% for the first, 51.32% for the second.

First: Cc1cc(CN2C[C@@H]3COC[C@]3(COCc3csc(C)n3)C2)no1
Second: Cc1noc(C(C)N2CCN(c3ncnc4sccc34)CC2)n1 (centres undefined)
The INHIBITION of the first is lower: 1.74% for the first, 52.89% for the second.

Going from CN(C)c1ccc(CCCNC(=O)NCC(O)c2ccsc2)cc1 (centres undefined) to CCOc1ccccc1CCNC(=O)NCC(O)c1cccs1 (centres undefined), the INHIBITION falls from 34.55% to -23.79%.

Going from Cc1ccccc1N1CCN(C(=O)CCc2nncn2C)C(C)C1 (centres undefined) to CS(=O)(=O)N1CC[C@]2(O)CCN(CCCC(=O)c3ccccc3)C[C@@H]2C1, the INHIBITION rises from -38.81% to -30.08%.

First: Cc1cccc(C2CC(=O)Nc3c2c(=O)[nH]n3C(C)C)c1 (centres undefined)
Second: CCn1c(O)c(C(C)=O)c2cc(C)ccc21
The INHIBITION of the first is lower: -36.73% for the first, 30.48% for the second.

Going from Cc1nn(C)cc1CNCc1ccc(N(C)C)cc1 to Cc1nn(C)c2cn(C(C)C(=O)NCc3ccncc3)nc12 (centres undefined), the INHIBITION rises from 8.09% to 22.13%.

First: C/C(NC(=O)c1ccccn1)=C1\C(=O)C[C@@H]2[C@H]1C2(C)C
Second: C/C(NC(=O)c1ccco1)=C1/C(=O)C[C@@H]2[C@H]1C2(C)C
The INHIBITION of the first is higher: 52.74% for the first, 18.11% for the second.

Going from C/C(NC(=O)c1cccs1)=C1\C(=O)C[C@@H]2[C@H]1C2(C)C to CCC[C@@H]1CN(Cc2cnc(-c3cccs3)nc2)C[C@H]1C(=O)O, the INHIBITION falls from 21.57% to -9.03%.

First: O=C1CC2(CCCNC2)C(=O)N1Cc1ccc(Cl)cc1 (centres undefined)
Second: Cc1ccc2nc(C(=O)N3CCCC[C@]4(C)NC(=O)CCC[C@H]34)cn2c1
The INHIBITION of the first is lower: -59.66% for the first, 55.74% for the second.

First: Cc1cccc2nc(C(=O)N3CCCC[C@]4(C)NC(=O)CCC[C@H]34)cn12
Second: COc1ccccc1C1(C(=O)N2CCN(CC(C)O)CC2)CC1 (centres undefined)
The INHIBITION of the first is lower: 29.06% for the first, 58.53% for the second.

Going from CCc1c(C)[nH]c(C(C)(C)N)nc1=O to CCc1noc(C(C)N2CCN(C)CC2)n1 (centres undefined), the INHIBITION rises from -33.81% to 9.83%.

First: O=C(NC1CC1)[C@@H]1CCO[C@@H]2CCN(CCc3ccccc3)C[C@@H]21
Second: CC(C)CN1CCC2(CCN(CC3CC3)CC2)C1=O
The INHIBITION of the first is lower: 8.88% for the first, 16.25% for the second.

Compared with CCC[C@@H]1CN(c2ncnc3sccc23)C[C@H]1C(=O)O, CCC[C@@H]1CN(c2ncnc3sccc23)C[C@H]1NS(C)(=O)=O is lower in INHIBITION: 51.48% for the first, 46.58% for the second.

Going from CC(Cc1ccccc1F)C(=O)Nc1ccc(OCCC(N)=O)cc1 (centres undefined) to NC(=O)CCOc1ccc(NC(=O)c2ccccc2OC(F)F)cc1, the INHIBITION rises from -11.88% to 58.14%.

Going from COc1cccc(C(=O)Nc2ccc(OCCC(N)=O)cc2)c1OC to CCc1noc(C(C)N2CCN(c3ccc(C#N)cn3)CC2)n1 (centres undefined), the INHIBITION falls from -20.19% to -30.71%.

First: CCc1noc(C(C)N2CCN(c3ncnc4sccc34)CC2)n1 (centres undefined)
Second: Cc1noc(C(C)N2CCN(c3ccc(C#N)cn3)CC2)n1 (centres undefined)
The INHIBITION of the first is higher: 52.89% for the first, 25.35% for the second.
